This note sets out measurements from paper PMC7862700, “An all-to-all approach to the identification of sequence-specific readers for epigenetic DNA modifications on cytosine”.

Holding throughout (test): DAPPL (digital affinity profiling via proximity ligation, sequencing); 10 mM Tris-HCl pH 7.5, 50 mM NaCl, 1 mM DTT, 4% glycerol, room temperature, 30 min; GST-TFs on glutathione beads, 16-mer random dsDNA library, 0.1% formaldehyde crosslink after washing; high values mean tight binding
Assay [1] has as its target T1, FLI1 (Homo sapiens, UniProt Q01543 1-452).
T1 sequence: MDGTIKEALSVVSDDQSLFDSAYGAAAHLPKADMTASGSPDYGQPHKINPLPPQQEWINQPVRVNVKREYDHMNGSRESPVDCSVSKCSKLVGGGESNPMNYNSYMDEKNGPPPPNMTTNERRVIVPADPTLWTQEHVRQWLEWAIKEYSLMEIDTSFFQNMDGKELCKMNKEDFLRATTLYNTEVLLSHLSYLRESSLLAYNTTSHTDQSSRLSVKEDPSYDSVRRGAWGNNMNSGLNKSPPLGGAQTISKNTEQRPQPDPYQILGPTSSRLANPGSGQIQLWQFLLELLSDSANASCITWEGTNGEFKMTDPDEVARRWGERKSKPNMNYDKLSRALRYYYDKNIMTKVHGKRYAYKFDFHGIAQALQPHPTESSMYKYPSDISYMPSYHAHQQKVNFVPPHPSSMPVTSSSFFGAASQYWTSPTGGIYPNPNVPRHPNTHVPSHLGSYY
Conditions: protein: recombinant; tags: N-terminal GST; dsDNA, one strand shown. In outline:
(§1)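 Beads coated with glutathione captured GST-fused human transcription factors that had been expressed in yeast, and the factors were then given DNA barcodes and pooled with a tag-only sample. The pools were incubated with 200 nmole of a random double-stranded 16-mer DNA library in Tris/NaCl/DTT/glycerol buffer for 30 min at room temperature, washed, crosslinked with 0.1% formaldehyde and proximity-ligated with BsaI/T4 ligase at 37 °C for 1 h. PCR amplification and Illumina NextSeq500 sequencing came last. Binding signal is each hexamer's read frequency for a factor divided by its frequency for the tag-only sample.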

Assay [2] addresses T2, ELK1 (Homo sapiens, UniProt P19419 1-428).
T2 sequence: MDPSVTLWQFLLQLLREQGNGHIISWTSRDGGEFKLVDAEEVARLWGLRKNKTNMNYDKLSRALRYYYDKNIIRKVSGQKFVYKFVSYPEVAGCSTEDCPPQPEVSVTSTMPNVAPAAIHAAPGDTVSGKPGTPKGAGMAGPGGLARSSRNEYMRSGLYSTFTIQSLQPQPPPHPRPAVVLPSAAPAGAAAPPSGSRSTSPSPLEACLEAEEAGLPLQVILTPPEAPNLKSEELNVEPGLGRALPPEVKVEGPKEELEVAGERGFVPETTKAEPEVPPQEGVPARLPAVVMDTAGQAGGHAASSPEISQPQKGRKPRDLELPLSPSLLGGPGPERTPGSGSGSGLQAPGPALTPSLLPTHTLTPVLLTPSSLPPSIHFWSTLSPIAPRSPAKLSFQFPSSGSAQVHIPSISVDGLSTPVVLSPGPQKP
Conditions: protein: recombinant; tags: N-terminal GST; dsDNA, one strand shown. In a few lines: as §1

In assay [3] the target is T3, GABPA (Homo sapiens, UniProt Q06546 1-454).
T3 sequence: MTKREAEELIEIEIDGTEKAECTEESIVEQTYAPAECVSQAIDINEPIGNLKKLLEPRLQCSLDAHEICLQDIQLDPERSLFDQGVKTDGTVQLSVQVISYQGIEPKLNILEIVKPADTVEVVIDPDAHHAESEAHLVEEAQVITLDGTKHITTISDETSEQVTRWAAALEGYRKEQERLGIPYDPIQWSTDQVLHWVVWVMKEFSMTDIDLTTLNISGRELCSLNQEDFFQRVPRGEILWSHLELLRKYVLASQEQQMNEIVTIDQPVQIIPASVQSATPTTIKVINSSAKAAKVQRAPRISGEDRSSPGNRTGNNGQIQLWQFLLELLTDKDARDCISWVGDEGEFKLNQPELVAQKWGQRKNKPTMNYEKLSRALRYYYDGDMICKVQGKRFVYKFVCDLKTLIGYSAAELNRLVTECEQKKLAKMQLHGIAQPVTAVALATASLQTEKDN
Conditions: protein: recombinant; tags: N-terminal GST; dsDNA, one strand shown. In outline: as §1

Assay [4] addresses T4, ERG (Homo sapiens, UniProt P11308 1-479).
T4 sequence: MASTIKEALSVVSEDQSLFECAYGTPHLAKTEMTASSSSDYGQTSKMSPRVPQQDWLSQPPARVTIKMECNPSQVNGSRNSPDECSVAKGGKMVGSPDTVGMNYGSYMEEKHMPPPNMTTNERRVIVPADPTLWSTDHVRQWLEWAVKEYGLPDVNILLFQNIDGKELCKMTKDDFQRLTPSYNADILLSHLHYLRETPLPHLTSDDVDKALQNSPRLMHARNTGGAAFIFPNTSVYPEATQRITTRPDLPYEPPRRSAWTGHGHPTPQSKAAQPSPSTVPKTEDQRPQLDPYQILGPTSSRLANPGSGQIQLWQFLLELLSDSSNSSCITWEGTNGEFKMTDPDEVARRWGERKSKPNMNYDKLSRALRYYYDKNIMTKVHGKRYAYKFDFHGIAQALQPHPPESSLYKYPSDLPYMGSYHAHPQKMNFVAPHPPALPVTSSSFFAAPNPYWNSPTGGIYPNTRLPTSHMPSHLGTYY
Conditions: protein: recombinant; tags: N-terminal GST; dsDNA, one strand shown. In outline:
as §1

The target in assay [5] is T5, EHF (Homo sapiens, UniProt Q9NZC4 1-300).
T5 sequence: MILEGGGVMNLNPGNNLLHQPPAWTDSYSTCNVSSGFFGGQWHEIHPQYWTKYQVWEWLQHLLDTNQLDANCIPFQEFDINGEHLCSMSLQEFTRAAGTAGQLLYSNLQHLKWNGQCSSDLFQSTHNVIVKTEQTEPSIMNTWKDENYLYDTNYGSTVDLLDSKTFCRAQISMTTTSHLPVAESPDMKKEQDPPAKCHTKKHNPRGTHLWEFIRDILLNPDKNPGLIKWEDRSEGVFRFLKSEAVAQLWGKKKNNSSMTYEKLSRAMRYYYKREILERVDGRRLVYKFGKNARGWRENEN
Conditions: protein: recombinant; tags: N-terminal GST; dsDNA, one strand shown. In a few lines: as §1

For assay [6], the target named is SPI1 (Homo sapiens, UniProt P17947 1-270). Conditions: protein: recombinant; tags: N-terminal GST; dsDNA, one strand shown. In outline: as §1
Assay [7] addresses SPIB (Homo sapiens, UniProt Q01892 1-262). Conditions: protein: recombinant; tags: N-terminal GST; dsDNA, one strand shown. In outline: as §1
The target in assay [8] is T6, ELK3 (Homo sapiens, UniProt P41970 1-407).
T6 sequence: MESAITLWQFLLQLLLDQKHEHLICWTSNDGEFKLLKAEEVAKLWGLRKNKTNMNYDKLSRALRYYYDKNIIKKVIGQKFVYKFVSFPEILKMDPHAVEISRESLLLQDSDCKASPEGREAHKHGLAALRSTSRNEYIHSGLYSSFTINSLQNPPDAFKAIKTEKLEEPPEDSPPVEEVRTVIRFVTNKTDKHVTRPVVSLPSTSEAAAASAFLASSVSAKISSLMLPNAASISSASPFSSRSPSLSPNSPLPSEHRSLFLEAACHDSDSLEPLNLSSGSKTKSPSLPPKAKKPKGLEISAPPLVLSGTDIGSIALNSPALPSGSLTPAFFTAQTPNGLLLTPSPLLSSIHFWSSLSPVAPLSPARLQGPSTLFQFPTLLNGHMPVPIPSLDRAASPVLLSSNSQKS
Conditions: protein: recombinant; tags: N-terminal GST; dsDNA, one strand shown. In outline: as §1

The target of assay [9] is T7, FEV (Homo sapiens, UniProt Q99581 1-238).
T7 sequence: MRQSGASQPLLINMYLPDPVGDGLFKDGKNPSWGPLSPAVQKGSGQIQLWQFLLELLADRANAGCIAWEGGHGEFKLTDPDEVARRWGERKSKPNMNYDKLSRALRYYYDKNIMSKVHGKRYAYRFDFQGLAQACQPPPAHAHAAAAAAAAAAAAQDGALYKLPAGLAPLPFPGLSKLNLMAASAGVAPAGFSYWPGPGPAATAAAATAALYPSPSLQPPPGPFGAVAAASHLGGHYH
Conditions: protein: recombinant; tags: N-terminal GST; dsDNA, one strand shown. In a few lines:
as §1

Assay [10] deals with ETV5 (Homo sapiens, UniProt P41161 1-510). Conditions: protein: recombinant; tags: N-terminal GST; dsDNA, one strand shown. In a few lines: as §1
Assay [11] concerns the target HSF1 (Homo sapiens, UniProt Q00613 1-529). Conditions: protein: recombinant; tags: N-terminal GST; chain copies: 3; dsDNA, one strand shown. In outline: as §1
Assay [12] deals with T8, SPIC (Homo sapiens, UniProt Q8N5J4 1-248).
T8 sequence: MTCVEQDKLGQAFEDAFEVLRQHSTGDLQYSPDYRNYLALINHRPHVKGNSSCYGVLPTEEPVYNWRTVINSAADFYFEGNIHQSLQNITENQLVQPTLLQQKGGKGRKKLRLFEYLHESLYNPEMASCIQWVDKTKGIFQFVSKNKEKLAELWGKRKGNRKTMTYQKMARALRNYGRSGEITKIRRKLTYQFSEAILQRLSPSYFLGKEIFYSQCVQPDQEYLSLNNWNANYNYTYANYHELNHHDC
Conditions: protein: recombinant; tags: N-terminal GST; dsDNA, one strand shown. In a few lines: as §1

For assay [13], the target named is T9, ELK4 (Homo sapiens, UniProt P28324-2 1-405).
T9 sequence: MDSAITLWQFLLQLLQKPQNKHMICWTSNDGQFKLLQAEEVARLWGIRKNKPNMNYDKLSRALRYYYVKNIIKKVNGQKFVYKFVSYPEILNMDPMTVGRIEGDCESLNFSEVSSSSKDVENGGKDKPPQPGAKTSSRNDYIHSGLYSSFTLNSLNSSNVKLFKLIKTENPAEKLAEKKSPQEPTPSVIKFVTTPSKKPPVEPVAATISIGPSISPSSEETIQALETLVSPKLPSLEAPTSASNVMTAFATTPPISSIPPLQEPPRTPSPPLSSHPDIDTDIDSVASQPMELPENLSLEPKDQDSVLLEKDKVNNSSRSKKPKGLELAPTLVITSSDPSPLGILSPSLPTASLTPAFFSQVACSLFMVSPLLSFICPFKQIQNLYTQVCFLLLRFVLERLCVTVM
Conditions: protein: recombinant; tags: N-terminal GST; dsDNA, one strand shown. In a few lines:
as §1

In assay [14] the target is T10, ELF3 (Homo sapiens, UniProt P78545 1-371).
T10 sequence: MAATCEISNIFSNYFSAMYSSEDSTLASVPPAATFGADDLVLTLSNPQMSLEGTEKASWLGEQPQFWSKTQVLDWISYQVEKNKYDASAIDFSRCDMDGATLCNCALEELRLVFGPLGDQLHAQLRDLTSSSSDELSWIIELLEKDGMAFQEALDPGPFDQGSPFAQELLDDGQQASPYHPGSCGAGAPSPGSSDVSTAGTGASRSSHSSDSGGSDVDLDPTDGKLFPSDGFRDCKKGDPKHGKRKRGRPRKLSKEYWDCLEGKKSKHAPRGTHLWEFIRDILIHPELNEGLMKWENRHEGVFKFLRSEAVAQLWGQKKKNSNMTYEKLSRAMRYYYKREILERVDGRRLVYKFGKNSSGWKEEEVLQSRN
Conditions: protein: recombinant; tags: N-terminal GST; dsDNA, one strand shown. In outline:
as §1

For assay [15], the target named is CRX (Homo sapiens, UniProt O43186 1-299). Conditions: protein: recombinant; tags: N-terminal GST; dsDNA, one strand shown. In a few lines:
as §1

For assay [16], the target named is ETV1 (Homo sapiens, UniProt P50549 1-477). Conditions: protein: recombinant; tags: N-terminal GST; dsDNA, one strand shown. In a few lines: as §1
ETV1, sequence (P50549 whole entry): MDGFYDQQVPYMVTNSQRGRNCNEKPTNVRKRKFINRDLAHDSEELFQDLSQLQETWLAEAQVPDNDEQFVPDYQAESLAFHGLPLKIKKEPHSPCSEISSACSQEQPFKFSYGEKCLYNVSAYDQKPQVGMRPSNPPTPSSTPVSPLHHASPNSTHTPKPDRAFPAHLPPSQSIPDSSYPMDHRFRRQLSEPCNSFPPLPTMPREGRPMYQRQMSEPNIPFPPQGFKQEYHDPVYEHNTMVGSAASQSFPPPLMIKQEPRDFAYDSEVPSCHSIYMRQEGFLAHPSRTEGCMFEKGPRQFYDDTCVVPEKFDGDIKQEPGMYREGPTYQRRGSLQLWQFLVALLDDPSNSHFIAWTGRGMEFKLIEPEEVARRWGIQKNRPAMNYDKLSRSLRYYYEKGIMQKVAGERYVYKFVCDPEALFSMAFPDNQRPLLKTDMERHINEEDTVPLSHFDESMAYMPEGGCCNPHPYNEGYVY

HSF1, sequence (Q00613 whole entry): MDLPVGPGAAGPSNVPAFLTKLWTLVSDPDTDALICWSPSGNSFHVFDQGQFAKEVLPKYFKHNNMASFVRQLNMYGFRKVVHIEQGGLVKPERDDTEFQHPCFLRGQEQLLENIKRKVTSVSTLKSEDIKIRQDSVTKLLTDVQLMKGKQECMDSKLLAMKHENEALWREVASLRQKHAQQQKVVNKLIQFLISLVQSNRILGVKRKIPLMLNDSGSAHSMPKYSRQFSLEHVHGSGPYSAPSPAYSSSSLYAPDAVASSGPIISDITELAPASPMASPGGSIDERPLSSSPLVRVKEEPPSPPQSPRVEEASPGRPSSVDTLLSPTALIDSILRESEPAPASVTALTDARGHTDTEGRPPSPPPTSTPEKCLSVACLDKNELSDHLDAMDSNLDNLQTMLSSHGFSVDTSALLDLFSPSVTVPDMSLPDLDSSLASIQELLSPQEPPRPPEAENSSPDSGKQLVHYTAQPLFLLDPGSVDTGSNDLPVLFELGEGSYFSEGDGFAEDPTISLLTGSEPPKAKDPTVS
ETV5, sequence (P41161 whole entry): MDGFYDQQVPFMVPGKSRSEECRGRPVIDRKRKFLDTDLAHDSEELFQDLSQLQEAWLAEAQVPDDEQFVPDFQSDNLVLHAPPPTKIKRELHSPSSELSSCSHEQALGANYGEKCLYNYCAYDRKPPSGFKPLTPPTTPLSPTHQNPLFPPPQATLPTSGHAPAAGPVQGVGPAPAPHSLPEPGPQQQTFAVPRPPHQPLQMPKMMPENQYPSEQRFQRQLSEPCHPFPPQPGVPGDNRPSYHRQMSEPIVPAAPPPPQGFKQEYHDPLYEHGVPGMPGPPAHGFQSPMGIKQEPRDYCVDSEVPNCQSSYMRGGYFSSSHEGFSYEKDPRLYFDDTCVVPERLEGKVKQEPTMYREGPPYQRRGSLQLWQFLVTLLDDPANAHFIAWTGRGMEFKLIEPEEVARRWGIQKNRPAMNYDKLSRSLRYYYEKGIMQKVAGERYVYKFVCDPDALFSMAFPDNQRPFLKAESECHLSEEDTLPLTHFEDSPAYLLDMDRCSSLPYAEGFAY
SPIB, sequence (Q01892 whole entry): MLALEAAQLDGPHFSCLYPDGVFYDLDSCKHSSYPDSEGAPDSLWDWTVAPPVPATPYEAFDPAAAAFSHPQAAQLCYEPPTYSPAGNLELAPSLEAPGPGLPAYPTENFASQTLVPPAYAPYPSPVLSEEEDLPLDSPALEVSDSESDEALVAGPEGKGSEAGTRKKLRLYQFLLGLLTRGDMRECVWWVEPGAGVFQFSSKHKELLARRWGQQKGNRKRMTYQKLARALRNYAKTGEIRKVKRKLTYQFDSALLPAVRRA
CRX, sequence (O43186 whole entry): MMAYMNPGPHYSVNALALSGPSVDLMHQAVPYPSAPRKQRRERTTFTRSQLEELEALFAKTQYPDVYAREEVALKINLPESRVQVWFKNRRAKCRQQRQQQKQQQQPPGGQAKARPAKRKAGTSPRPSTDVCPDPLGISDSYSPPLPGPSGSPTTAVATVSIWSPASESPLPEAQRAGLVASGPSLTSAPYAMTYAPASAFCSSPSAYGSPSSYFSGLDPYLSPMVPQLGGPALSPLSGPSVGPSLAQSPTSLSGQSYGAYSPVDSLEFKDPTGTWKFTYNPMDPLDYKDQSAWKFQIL

On to TGTTCG, for which the binding signal in [1] is 1.19 fold enrichment (6-mer frequency, TF over GST control); in assay [2] it was 1.1 fold enrichment (6-mer frequency, TF over GST control); in [3], 1.07 fold enrichment (6-mer frequency, TF over GST control); in assay [4], 1.04 fold enrichment (6-mer frequency, TF over GST control); in assay [5] it was 1.2 fold enrichment (6-mer frequency, TF over GST control); in assay [6], 1.06 fold enrichment (6-mer frequency, TF over GST control). In addition, the binding signal in assay [7] was 1.09 fold enrichment (6-mer frequency, TF over GST control); in assay [8] it was 1.03 fold enrichment (6-mer frequency, TF over GST control); in assay [9], 1.01 fold enrichment (6-mer frequency, TF over GST control); in [10], 1.06 fold enrichment (6-mer frequency, TF over GST control); in assay [11], 1.6 fold enrichment (6-mer frequency, TF over GST control); in assay [12], 1.15 fold enrichment (6-mer frequency, TF over GST control). Besides, the binding signal is 1.01 fold enrichment (6-mer frequency, TF over GST control) in [13]; 1.17 fold enrichment (6-mer frequency, TF over GST control) in assay [14]; 1.06 fold enrichment (6-mer frequency, TF over GST control) in assay [15]; 1.05 fold enrichment (6-mer frequency, TF over GST control) in assay [16].
Turning to TGGATT, the binding signal is 1.02 fold enrichment (6-mer frequency, TF over GST control) in [1]; 1.05 fold enrichment (6-mer frequency, TF over GST control) in assay [4]; 1.02 fold enrichment (6-mer frequency, TF over GST control) in [6]; 1.05 fold enrichment (6-mer frequency, TF over GST control) in [7]; 1.06 fold enrichment (6-mer frequency, TF over GST control) in assay [10]; 1.85 fold enrichment (6-mer frequency, TF over GST control) in [11]. In addition, the binding signal in assay [12] was 1.07 fold enrichment (6-mer frequency, TF over GST control); in [13], 1.11 fold enrichment (6-mer frequency, TF over GST control); in [15] it was 2.46 fold enrichment (6-mer frequency, TF over GST control).
